TDP1 cell CPT = DT40-hTDP1 cell growth loss with CPT. chicken DT40 Tdp1-/-;hTDP1 cells + 20 nM CPT, ATP luminescence, 48 h. Potency, µM (highest dose often 46.2 µM), hits mostly inhibitors. hit rate 12% among 420,000. AID 686979; note: nearly all actives have a fitted effect of over 55% in size
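Chicken DT40 Tdp1-/- cells stably complemented with human TDP1 were seeded at 400 cells/well in medium containing 20 nM camptothecin, exposed to pin-transferred compounds, and grown at 37 °C for at least 48 hr. Viability was read as ATP luminescence.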
Chronic BCR inh = blocks chronic active B-cell receptor signaling; hit rate 0.05% among 340,000; Potency, µM (titrated, usually from 46.1 µM), hits mostly inhibitors; ABC-DLBCL IkBa-CBG/CBR reporter, luminescence ratio, 4 h; active = well fitted inhibition curve with a large enough effect in the signal ratio, with a control signal flat, not every such curve was filed as active; inconclusive = small, poorly fitted or top-dose-only effect, or effect the other way, or a change in a side signal; the % refers to the signal ratio
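Compounds up to 46 uM were incubated four hours with TMD8 cells whose green CBG68 luciferase is fused to IkappaBalpha; red CBR luminescence normalised the signal, and concentration-effect curves were fitted to fusion, red and ratio data.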
IL-1B inflam inh = inflammasome signaling inhibition, IL-1 beta readout; THP-1 LPS/ATP IL-1B secretion, AlphaLISA, 16 h; stronger effect = lower value; activity change, % at 57.5 µM; hit rate 4.7% among 360,000; AID 743279; in the data active = activity change below about -50%; inconclusive = mostly about -30% to -49%
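Secreted IL-1B measured by AlphaLISA bead assay after 16 h compound exposure of THP-1 cells; compounds (final up to 57.5 uM) added 1 h before LPS (250 ng/mL) and ATP (1.25 mM) stimulation; lower signal means less secretion.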
TDP1 cell noCPT = qHTS for Inhibitors of human tyrosyl-DNA phosphodiesterase 1 (TDP1): qHTS in cells in absence of CPT; DT40 Tdp1-/- hTDP1 cells, no CPT, ATP luminescence, 48 h; Potency, µM (titrated, usually from 46.2 µM), actives largely listed as inhibitors; hit rate 15% among 420,000; note: nearly all actives have a fitted effect of over 55% in size
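Seeded 400 DT40-hTDP1 cells/well (vehicle DMSO, no 20 nM CPT); pinned compounds; ≥48 hr at 37 °C; CellTiter-Glo luminescence as viability measure.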
SW480 rerep = DNA re-replication induction in SW480 cells. AID 624297. hit rate 1.8% among 340,000. Potency, µM (highest dose often 46.1 µM), actives largely listed as activators. SW480 DNA re-replication, Hoechst DNA content imaging, 48 h; note: nearly all actives have a fitted effect of over 55% in size
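Quantitative HTS format with DMSO vehicle controls; 48 hr drug incubation at 37 C, then 40 min Hoechst staining and scanning imager measurement at 405 nm excitation.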
MCF10A rerep = induces DNA re-replication in MCF 10a normal breast cells; MCF 10A DNA re-replication, Hoechst nuclear intensity, 48 h; Potency, µM (top dose mostly 46.1 µM), actives largely listed as activators; AID 624296; hit rate 2.9% among 350,000; note: nearly all actives have a fitted effect of over 50% in size
Numbers stand for hits; n = inactive; u = inconclusive; x = not tested or not shown; [ ] = dose if it differs, or a comment. The list is not random: actives were taken first. Their share in the collection is about 19%. Unless noted, calls come from the whole dose curve; as a rule, active = well fitted curve in the direction sought with a large enough effect; inconclusive = small, poorly fitted or top-dose-only effect, or another doubt; inactive = no such curve, though single readings can be large; an effect the other way counts as inactive or inconclusive.

SMILES | TDP1 cell CPT | Chronic BCR inh | IL-1B inflam inh | TDP1 cell noCPT | SW480 rerep | MCF10A rerep
NC(=O)c1c(Br)n(C2OC(CO)C(O)C2O)c2ncnc(N)c12 (configuration not stated) | 2.1µM | x | -76 | 1.8µM | u | 2.3µM
CC(=NCC1CCCO1)c1c(O)n(-c2ccccc2C)c(=O)[nH]c1=O (configuration not stated) | n | n | n | n | n | n
CCOC(=O)[C@]12Cc3cc(OC)ccc3[C@H]1N(C)C(=O)c1cc(OC)ccc12 | u | x | x | 16µM | x | x
O=C(NCc1cccnc1)C1CCN(S(=O)(=O)c2cc([N+](=O)[O-])ccc2Cl)CC1 | u | n | n | 18µM | n | n
c1cnc2ccc(C(c3nnnn3C3CCCCC3)N3CCN(C4CCCCC4)CC3)cc2c1 (configuration not stated) | 13µM | x | n | 13µM | n | n
Cc1ccc(O)c(C(=O)c2cc(C(=O)NCCC(C)C)c(=O)n(CCC(C)C)c2)c1 | 23.1µM | n | -56.0 | 18.4µM | u | u
Cc1ccc(S(=O)(=O)N(CC(=O)NCCSc2ccc(Cl)cc2)c2ccccc2C)cc1 | 20.6µM | x | x | 23.1µM | x | x
CC(C)C(=O)N1CCC(CN=Cc2c(O)n(C3CCCCC3)c(=O)n(C3CCCCC3)c2=O)CC1 | u | n | u | 23µM | n[9.22 µM] | u
COc1ccc(-n2c(/C=C/c3ccc(O)c(O)c3)nc3ccccc3c2=O)cc1 | u | u | u | 18.4µM | u | u
CCCNC(=O)N1[C@H]2CC[C@@H]1C(C(=O)OC)=C(c1cc3ccccc3s1)C2 | 12µM | x | n | x | n | n
Cc1ccccc1C1=NCC(=S)Nc2ccc(Cl)cc21 | u | u | n | u | n | n
Cc1cccc(N=Nc2ccc(N(C)C)cc2)c1 | n | n | n | n | n | n
Cc1cc(OCC(=O)N2CCC(C(N)=O)CC2)c2c3c(c(=O)oc2c1)CCCC3 | 23µM | n | n | n | n | n
CCOC(=O)C1(CCOc2ccccc2)CCN(Cc2ccccc2OC)CC1 | 16.4µM | n | u | 14.6µM | n | n
O=C(CN1C(=O)CN=C(c2ccccc2)c2ccccc21)NCc1ccco1 | n | n | n | n | n | n
Cc1c(Cl)cccc1NC(=O)CN1C(=O)C(C)N=C(c2ccccc2)c2ccccc21 (configuration not stated) | n | x | x | 23µM | x | x
Brc1ccc(-[n+]2c(-c3ccccc3)cc(-c3ccccc3)cc2-c2ccccc2)cc1 | 10.3µM | u | -82.8 | 2.59µM | u | u
Cc1ccc(C2N(c3cc(C)on3)C(=O)C3CCCN32)cc1 (configuration not stated) | n | n | n | n | n | n
CC(C)[C@H](CN(N=O)[C@@H](Cc1ccccc1)CN(C)N=O)N(CCc1ccccc1)N=O | 23µM | n | n | 23µM | n | n
CCCNC(=O)N1[C@H]2CC[C@@H]1C(C(=O)OC)=C(c1ccc(OC(F)(F)F)cc1)C2 | u | n | n | 15µM | n | n
CCCCCN1C(=O)c2cc(OC)ccc2[C@@]2(C(=O)OCC)Cc3cc(OC)ccc3[C@@H]12 | 10µM | x | -69 | 5.2µM | x | x
Cc1cc(C)c(C(=O)CN2CCOCC2)c(C)c1 | n | u | n | n | 9.2µM | 8.2µM
CC(=O)N1CCN(c2ccc(OC[C@@H]3CO[C@@](Cn4ccnc4)(c4ccc(Cl)cc4Cl)O3)cc2)CC1 | 16µM | x | x | 16µM | n | n
CC1=CC(=O)OC2CC3OC4C[C@@H](C)C5OC6CC7O[C@]8(C)C/C=C\C9OC%10CC%11OC(CC(C)C%12OCCO%12)CC(O)[C@]%11(C)OC%10CC9OC8C[C@]7(C)O[C@]6(C)CCC5OC4C[C@]3(C)OC12 (some centres not stated) | 29µM | n | n | u | n | u
CC1CN(c2ccc([N+](=O)[O-])c3cccnc23)CC(C)N1 (configuration not stated) | n | n | n | 23µM | n | n
SMILES | TDP1 cell CPT | Chronic BCR inh | IL-1B inflam inh | TDP1 cell noCPT | SW480 rerep | MCF10A rerep
CCOc1cc(/C=N/Nc2cccc(C(=O)O)c2)ccc1OC(=O)c1ccccc1 | n | u | n | u | n | n
CCc1ccc(NC2=NCCCS2)cc1 | n | n | n | u | n | n
FC(F)(F)c1ccc(NC2=NCCCS2)cc1 | n | n | n | n | n | n
CCOC(=O)c1ccc2c(c1)N(CC)C(=O)c1ccccc1S2 | u | u | n | u | u | u
Cn1cc(C(=O)Cc2ccccc2)c2ccccc21 | 16µM | u | n | u | n | n
Cc1nc2c(-c3ccc(F)cc3)c(C)nn2c(C)c1CCC(=O)N1CCC2(CC1)OCCO2 | n | n | n | n | n | n
CN(CCc1ccccc1)C(=O)c1ccc(NC(=O)Cc2cccc([N+](=O)[O-])c2)cc1 | u | n | -50.8 | u | n | n
CCCC12CN3CC(CCC)(CN(C1)C3c1ccccn1)C2=O (configuration not stated) | u | n | n | u | n | n
Nc1ncnc2c1ncn2[C@@H]1O[C@@H]2COP(O)(=S)O[C@H]2[C@H]1O (some centres not stated) | n | x | x | n | x | x
CCCCCCn1c(=O)c(C(=O)Nc2ncccc2C)c(O)c2ccccc21 | 4.1µM | n | n | 1.6µM | u | u
COc1ccccc1C1c2[nH]c3ccccc3c2C[C@H]2C(=O)N(C3CCN(Cc4ccccc4)CC3)CC(=O)N12 (some centres not stated) | u | u | n | 9.2µM | u | n
COc1ccc(C(=O)Oc2cccc3cccnc23)cc1S(=O)(=O)N1CCOCC1 | u | u | n | 3.3µM | u | u
CCN(CC)c1ccc(NC(=O)c2cccc(C)c2)cc1S(=O)(=O)Nc1ccccc1OC | 16µM | n | n | 23µM | x | n
Cc1ccc(-c2nc(CN3C(=O)CN=C(c4ccccc4Cl)c4cc(Cl)ccc43)c(C)o2)cc1 | 16µM | x | x | 15µM | x | x
COC(=O)C1=C(c2ccccc2)C[C@@H]2CC[C@H]1N2C(=O)NCCCOC(C)C | n | x | n | n | n | n
CC1CC[C@]2(NC1)OC1CC3C4CC=C5CC(O)CC[C@@]5(C)C4CC[C@]3(C)C1C2C (some centres not stated) | n | x | x | n | x | x
CCOC(=O)C1(CCOc2ccccc2)CCN(Cc2cccc(O)c2)CC1 | u | n | -85.8 | u | n | n
Cc1cc(N2CCCC2)ccc1C=C(C#N)C#N | n | n | n | n | n | n
CCN1C[C@]2(COC)CC[C@H](O)[C@]34C1[C@](O)([C@@H](OC)[C@H]23)[C@@]1(O)C[C@H](OC)[C@H]2C[C@@H]4[C@@H]1[C@H]2OC | n | n | n | n | n | u
Oc1ccc(O)c2c1C1(Cl)C(Cl)=C(Cl)C2(Cl)C1(Cl)Cl | 23µM | x | -61 | 16µM | u | 16µM
O=C(c1c[nH]c2ccc(S(=O)(=O)N3CCOCC3)cc2c1=O)N1CCC2(CC1)OCCO2 | n | n | n | n | n | n
CCOC(=O)/C=C(C)/C=C/CC(C)CCCC(C)C (configuration not stated) | x | x | x | x | n | n

High-throughput results deposited in PubChem BioAssay by National Center for Advancing Translational Sciences (NCATS).
